The values that follow come from PubChem BioAssay AID651800 (The Scripps Research Institute Molecular Screening Center, 2012).

SMILES strings stand for the structures. The whole screen tested about 360,000 compounds, of which about 1,300 (0.36%) were called active. Many of the other results were omitted from the sample, so actives are more common in it than they were. Unmarked numbers belong to inactive results. Cut-off read from the data, not from the text of the source: active = inhibition above about 19%; inactive = the rest.

The test system of this experiment is T-cell receptor (TCR). The experiment in a line: inhibitors of human TCR-CD3 interaction, primary screen, biochemical, fluorescence, TAMRA-labeled TCR probe (AID 651800).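 Note: recombinant mutant TCR 2C K166C tagged with TAMRA read by polarization; 0% = receptor in buffer alone and 100% = receptor with positive control.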 To be noted: at 9.4 µM, hits give high values.
As a reminder, the inhibition is the change of the read-out against control, counted positive when it falls. Consider `Cc1[nH]nc2c1C(c1ccc(Br)cc1)NC2=O` (stereo unspecified), for which the inhibition is -1.49%. The value for `O=C(O)c1ccc(-n2nc(-c3ccccc3)c3ccccc3c2=O)cc1` was -0.55%. In the case of `COc1ccc(SSc2ccc(OC)cc2C(=O)O)c(C(=O)O)c1`, the inhibition was 5.64%.

As for `COC(=O)[C@H](CC(C)C)NS(=O)(=O)c1c(F)cccc1F`, the inhibition was -1.84%. To `Cc1c(CCC(=O)O)c(=O)oc2c(C)c(OCc3ccccc3Cl)ccc12` belongs -7.63%. To `O=[N+]([O-])c1cc(Cl)cc(/C=N/NC(=S)Nc2cc(S(=O)(=O)N3CCOCC3)ccc2Cl)c1O` belongs 41.3% (active); to `C#CCN([C@@H](C)C(=O)OCC)S(=O)(=O)c1ccc(Br)cc1F`, 1.93%. The value for `CN(C)CCNC(=O)C(C(=O)c1ccccc1)n1ccccc1=O` (stereo unspecified) was 27.9% (active). As to `COc1ccc(/C=C/c2c(-c3cccc(C)c3)oc3ccc(-c4ccc5c(c4)OCO5)cc23)cc1`, the inhibition is -3.78%. For `COCCNC(=O)Nc1ccc2nc(-c3ccco3)c(-c3ccco3)nc2c1`, the inhibition is 48% (active). `COCCCNC(=S)N(Cc1ccccc1)Cc1ccc(F)cc1`: the inhibition was -3.1%. As to `Cc1cc(=O)n2[nH]c(-c3sccc3-n3c(C)ccc3C)cc2n1`, the inhibition was -6.69%. The value for `COc1ccccc1N(CC(=O)N/N=C(\C)c1ccccc1O)S(=O)(=O)c1ccc(C)cc1` was 26.6% (active); that for `CC(=O)Nc1ccc(NC(=O)[C@@H](NC(=O)c2cccc(C)c2)C(C)C)cc1` was 2.27%.

On to `Nc1nc2c(ncn2[C@@H]2O[C@H](C(=O)N[C@H](Cc3ccccc3)C(=O)NCC3CCCCC3)[C@@H](O)[C@H]2O)c(=O)[nH]1`, for which the inhibition was -5.72%. As for `O=C(Nc1ccccc1)c1cc2ccccc2[nH]1`, the inhibition was -3.23%. To `CC(C)(C)C(=O)Nc1ccc(C(=O)N/N=C/c2ccccc2OC(=O)c2ccc(Cl)cc2Cl)cc1` belongs 33.2% (active). To `CCOc1[nH]n(-c2ccc(Cl)cc2)c(=O)c1C=Nc1ccc(O)cc1` belongs 28% (active); to `Cc1cc(N2CCN(C(=O)OC(C)(C)C)C[C@H]2C)ccc1N1CCN(Cc2ccccc2)[C@H](C)C1`, -1.77%.

Consider `O=C(NNC1=NCCC1)c1cccc(S(=O)(=O)N2CCCCC2)c1`, for which the inhibition is -7.2%.

Consider `CSc1nc(N(C)NC(=O)c2cccc(C)c2)c2ccccc2n1`, for which the inhibition was -2.67%. Take `COc1cccc(CNC(=O)[C@H]2CCCN2C(=O)[C@H]2CCCN2C(=O)C2CCCCC2)c1`: the inhibition was -0.26%.

As for `CC(Sc1nnc2c(n1)C1CCC2(C)C1(C)C)C(=O)Nc1ccccc1` (stereo unspecified), the inhibition was 1.84%. To `COc1ccc(Br)cc1C(=O)NC(=S)Nc1cc(-c2nc3ccccc3[nH]2)ccc1C` belongs 55.2% (active). `O=C(N[C@H](C(=O)N1CCC[C@H]1C(=O)NCCc1ccccc1Cl)c1ccccc1)c1ccccc1`: the inhibition was 7.43%. To `Cc1ccc(-c2nn(-c3ccccc3)cc2/C=C/C(=O)Nc2cccc(S(N)(=O)=O)c2)cc1` belongs 83.6% (active). Consider `COc1cc2ccc(C(C)=O)c(O)c2cc1OC`, for which the inhibition is -7.1%. With `O=C(N/N=C/c1ccoc1)c1ccc(Cl)cc1Cl`, the inhibition was 2.14%.

Consider `N#Cc1cccc(C(=O)NCC2CCN(C(=O)C(=O)c3cc4ccccc4o3)CC2)c1`, for which the inhibition is 0.99%.

As to `CC1(C)OC(=O)C2=C(CC(CCc3ccccc3)OC2c2ccc(Cl)cc2)O1` (stereo unspecified), the inhibition was 0.34%.

Turning to `COc1ccc2c(-c3ccccc3)cc(SCC(=O)N(C)C3CCS(=O)(=O)C3)nc2c1` (stereo unspecified), the inhibition was 1.46%. In the case of `COc1ccc(NS(=O)(=O)c2cc(NC(=O)/C=C/c3cc(OC)c(OC)c(OC)c3)ccc2N2CCCCC2)cc1`, the inhibition was 22.8% (active). The value for `COC(=O)[C@]12C[C@H](CC(=O)NCc3ccc(C)o3)C(=O)N(CCC3=CCCCC3)C1=C[C@H](C(C)(C)C)O[C@@H]2C` was -1.26%; that for `Nc1nc2c(ncn2[C@@H]2O[C@H](C(=O)N[C@@H](Cc3ccccc3)C(=O)NCc3ccccc3)[C@@H](O)[C@H]2O)c(=O)[nH]1` was -1.96%; that for `Cc1ccc(C(=O)N/C(=C\c2cccs2)C(=O)NCCc2ccccn2)cc1C` was 2.48%. Take `Cc1cccc(C(=O)Nc2ccc(C(=O)/C=C/c3cccs3)cc2)c1`: the inhibition is 19.4% (active). To `CC(C)(C)n1nc(C2CC2)c(Br)c1NC(=O)c1ccccc1F` belongs -0.36%. Consider `Cc1cc(NCCc2c[nH]c3ccccc23)ccc1Oc1cccnc1`, for which the inhibition is -1.7%. `CC[C@H](NC(=O)[C@H](Cc1ccccc1)NC(=O)[C@H]1O[C@@H](n2cnc3c(=O)[nH]c(N)nc32)[C@H](O)[C@@H]1O)c1ccccc1`: the inhibition was 1.67%. The value for `COc1ccccc1C(=O)Nn1cnnc1` was -2.57%.

With `C#CCOCCOCCOCCNc1nc(N2CCN(C(=O)C([C@@H](C)CC)n3cc(C(N)COC(=O)C(F)(F)F)nn3)CC2)nc(N2CCN(C(=O)[C@H](Cc3ccc(O)cc3)n3cc(C(N)[C@H](C)CC)nn3)CC2)n1` (stereo partly specified), the inhibition is 1.55%. To `N#Cc1ccc(-c2nc3cc(C#N)c(C#N)cc3nc2-c2ccccc2)cc1C#N` belongs 10.9%; to `COc1cc(OC)cc(-c2c(-c3cccs3)c3cc(-c4ccc(OC)nc4)ccc3n2C)c1`, -3.68%.

As for `O=S(=O)(O)c1cc2onnc2c2ccccc12`, the inhibition is 28.6% (active).

Consider `O=C(CN1CCN(c2ccc(O)cc2)CC1)NC1CCCc2ccccc21` (stereo unspecified), for which the inhibition is -3.37%. To `COc1cccc(-c2cc(CNC(=O)[C@@H](Cc3ccccc3)NC(=O)[C@H]3O[C@@H](n4cnc(C(N)=O)n4)[C@H](O)[C@@H]3O)no2)c1` belongs 0.79%. Regarding `Cc1nn(C)cc1N1C(=O)c2cccc3c(N)ccc(c23)C1=O`, the inhibition was 38% (active). The value for `O=C(NN=Cc1ccco1)C(=O)Nc1ccc(Cl)c([N+](=O)[O-])c1` was 3.53%; that for `O=C(N/N=C/c1ccc(Br)o1)c1cncc(Br)c1` was -0.44%.

Turning to `CSc1ccc(/C=N/NC(=O)c2cccc(Cl)c2)cc1`, the inhibition is -1.56%. To `CCOC(=O)N1CCN(C(=O)C[C@H]2C[C@@]3(C(=O)OC)C(=C[C@H](C4CCCC4)O[C@@H]3C)N(Cc3ccccc3)C2=O)CC1` belongs 8.81%.
